The whole screen tested about 330,000 compounds, of which about 1,900 (0.58%) were called active. Another 4% or so got no clear call; they are omitted. Rule as the data show it: inconclusive = inhibition above about 70% without an active follow-up result; inactive = below that. Only a sample is shown. Potency and affinity values are given separately.

The assay in a line: M. tuberculosis growth inhibition, HTS (AID 449762).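 Also: bacterial growth assessed after seven days of incubation.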 The following applies: M. tuberculosis H37Rv growth inhibition, 7H9 media; at 25 µM; stronger effect = higher value.
Usually inhibition stands for the relative decrease from the control value, in per cent. `CCC(=O)N1N=C(c2ccc(NS(=O)(=O)c3ccccc3)cc2)CC1c1ccco1` (configuration not stated): the inhibition was 1.78% (inactive).

Take `CCn1c(=O)c2c(nc3n2CCCN3CCc2ccccc2)n(C)c1=O`: the inhibition was 6.27% (inactive).

With `COc1ccc(Cc2c(C)nc(N)nc2Cl)cc1`, the inhibition was 8.87% (inactive).

Turning to `Cc1nc(N)nc(Cl)c1Cc1ccc(Cl)cc1`, the inhibition is 0.95% (inactive).

`COc1cc(OC)cc(C(=O)NCC(=O)OCC(=O)N2CCc3ccccc32)c1`: the inhibition is 5.39% (inactive).

Consider `Cc1cc2c(nn1)CCc1c-2no[n+]1[O-]`, for which the inhibition is -1.95% (inactive).

Consider `O=C(CN1CCN(c2ncccn2)CC1)NCc1ccc2c(c1)OCO2`, for which the inhibition was -8.33% (inactive).

For the compound `O=C(CN1CCN(c2nc(-c3ccccc3)cs2)CC1)Nc1ccc2c(c1)OCO2`, the inhibition was -7.77% (inactive).

`O=C1C2CC=C(Cl)CC2C(=O)N1CC1Cc2ccccc2CO1` (configuration not stated): the inhibition is -2.11% (inactive).

As for `N#Cc1cccc(NC(=O)CCc2ccc(S(=O)(=O)N3CCOCC3)cc2)c1`, the inhibition is 2.35% (inactive).

As for `CCOc1ccc2nc(N3CCCC(C(=O)NCCCN4C(C)CCCC4C)C3)sc2c1` (configuration not stated), the inhibition was 6.54% (inactive).

With `CCOc1ccc(CCNC(=O)C2CCN(c3nnc(-n4cccc4)s3)CC2)cc1`, the inhibition was -2% (inactive).

With `OCC[C@H]1C[C@@H](O)[C@H](O)[C@@]2(Cc3ccccc3CO2)O1`, the inhibition was -8.04% (inactive).

Turning to `O=C(CSc1nnc(Nc2ccccc2F)s1)NC(=O)CN1CCCC1=O`, the inhibition was -10.7% (inactive).

In the case of `COc1ccc(OCc2cccc(C(=O)NN)c2)cc1`, the inhibition was 5.13% (inactive).

For `Cc1nn(Cc2cccc(C(=O)Nn3cc([N+](=O)[O-])cn3)c2)c(C)c1[N+](=O)[O-]`, the inhibition was 10.2% (inactive).

Consider `CC1CCN(C(=O)Cn2nnc(-c3ccccc3)n2)CC1`, for which the inhibition is 5.98% (inactive).

For `CC(C)(C)c1ccc(/C=C2/SC(N3CCCC3)=NC2=O)cc1`, the inhibition is 24.7% (inactive).

Take `Cc1ccsc1/C=C1\SC(N2CC(C)OC(C)C2)=NC1=O` (configuration not stated): the inhibition was 67.9% (inactive).

As for `O=C1N=C(N2CCCC2)S/C1=C\c1ccccc1`, the inhibition is 0.89% (inactive).

As to `Cc1ccsc1/C=C1/SC(N2CC(C)OC(C)C2)=NC1=O` (configuration not stated), the inhibition was 68.3% (inactive).

As for `COC(=O)C(CCCN1C(=O)c2ccccc2C1=O)(NC(C)=O)c1nnn(C)n1` (configuration not stated), the inhibition is -2.74% (inactive).

With `COC(=O)c1cccc(-c2noc(-c3ccccc3F)n2)c1`, the inhibition was -2.87% (inactive).

`Cc1cccc(NC(=O)c2sccc2-n2cccc2)c1C`: the inhibition was 6.88% (inactive).

As for `Cc1ccc(NC(=O)c2sccc2-n2cccc2)c(Cl)c1`, the inhibition was 4.85% (inactive).

For `Cc1ccc2cc(CN(c3ccccc3C)S(=O)(=O)c3ccccc3)c(=O)[nH]c2c1`, the inhibition is 11.1% (inactive).

Regarding `Nc1sccc1C(=O)c1ccccc1`, the inhibition was -3.41% (inactive).

For `CNC(=O)c1ccsc1NC(=O)c1ccccc1`, the inhibition was -14.7% (inactive).

As to `Cc1cc(OCC(O)CNC(C)(C)C)ccc1Cl` (configuration not stated), the inhibition was -5.73% (inactive).

Consider `COc1ccc(CCNCC(O)COc2ccc(Cl)cc2)cc1OC` (configuration not stated), for which the inhibition was -0.15% (inactive).

`Cc1cc(C)c(OCC(=O)OCC(=O)NC2CCCCCCC2)c(C)c1`: the inhibition was -6.93% (inactive).

`CCN(CC)S(=O)(=O)c1ccc(C(=O)NNC2=NS(=O)(=O)c3ccccc32)cc1`: the inhibition is -5.34% (inactive).

Turning to `O=c1[nH]c(CN2CCN(c3ccccc3Cl)CC2)nc2ccsc12`, the inhibition was 6.57% (inactive).

In the case of `COc1ccccc1N1CCN(Cc2nc3ccsc3c(=O)[nH]2)CC1`, the inhibition was -2.58% (inactive).

Regarding `COC(=O)C1=C(c2c(C)noc2C)C[C@@H]2CC[C@H]1N2C(=O)N1CCC(C)CC1`, the inhibition was -12.5% (inactive).

Turning to `COc1ccc(-c2nnc(SCc3ccc(C(=O)O)cc3)n2C)cc1OC`, the inhibition was 2.72% (inactive).

On to `COc1ccc(C(=O)C2CCN(C(=S)NCC3CCCO3)CC2)cc1` (configuration not stated), for which the inhibition was 0.55% (inactive).

In the case of `CC(C)=CCC[C@](C)(O[C@@H]1O[C@H](CO[C@@H]2OC[C@@H](O)[C@H](O)[C@H]2O)[C@@H](O)[C@H](O)[C@H]1O)C1CC[C@]2(C)C1[C@H](O)CC1[C@@]3(C)CC[C@H](O[C@@H]4O[C@H](CO)[C@@H](O)[C@H](O)[C@H]4O)C(C)(C)C3CC[C@]12C` (some centres not stated), the inhibition was 1.5% (inactive).

With `CC(C)=CCC[C@](C)(O)C1CC[C@]2(C)C1[C@H](O)CC1[C@@]3(C)CC[C@H](O[C@@H]4O[C@H](CO)[C@@H](O)[C@H](O)[C@H]4O[C@@H]4O[C@H](CO)[C@@H](O)[C@H](O)[C@H]4O)C(C)(C)C3CC[C@]12C` (some centres not stated), the inhibition is -2.47% (inactive).

Consider `N#Cc1cc(Nc2c(N)nc[nH]c2=O)c([N+](=O)[O-])cc1C#N`, for which the inhibition was -9.11% (inactive).

On to `CCc1ccccc1OCCCOc1ccc(OC)cc1`, for which the inhibition is 3.7% (inactive).

`Cc1[nH]c2ccccc2c1C(=O)COC(=O)c1ccccc1O`: the inhibition was -1.43% (inactive).

`O=C(COC(=O)c1ccc([N+](=O)[O-])s1)NCc1ccccc1`: the inhibition was 40.3% (inactive).

As for `CC(C)[C@H](NC(N)=O)C(=O)NNC(=O)COc1cccc(C(F)(F)F)c1`, the inhibition was -1.74% (inactive).

For the compound `CCOC(=O)C(=O)Nc1ccc(OCc2ccccc2)cc1`, the inhibition was 62.7% (inactive).

Take `CC(C)Oc1ccc(NC(N)=O)cc1`: the inhibition is -11.6% (inactive).

As for `CC(C)NC(=O)COc1ccc(OCc2ccccc2)cc1`, the inhibition was -4.33% (inactive).

Turning to `CCOc1ccc(NC(C)=O)cc1`, the inhibition is 3.93% (inactive).

As to `Cc1ccc(S(=O)(=O)n2nc(-n3c(C)ccc3C)c3c(F)cccc32)c2ccccc12`, the inhibition was 11.8% (inactive).

Consider `O=C(N/N=C/C=C/c1ccc([N+](=O)[O-])cc1)c1cccs1`, for which the inhibition is 3.01% (inactive).

Regarding `O=C(N/N=C/C=C/c1ccccc1[N+](=O)[O-])c1cccs1`, the inhibition is -11.8% (inactive).

As for `Cc1noc(NS(=O)(=O)c2ccc(NC(=O)C(C)(C)C)cc2)c1C`, the inhibition was 3.27% (inactive).

In the case of `C=CCNC(=O)Cc1ccc(S(=O)(=O)N2CCOCC2)s1`, the inhibition was -1.17% (inactive).

For `COc1cc(C(C)=O)ccc1OCC(O)Cn1nc(C)c(Br)c1C` (configuration not stated), the inhibition is 3.09% (inactive).

`NS(=O)(=O)c1ccc(CNC(=O)c2ccc3ccccc3n2)cc1`: the inhibition was 7.68% (inactive).

As for `O=C(Cc1cn2ccsc2n1)Nc1nc2c(s1)CCCC2`, the inhibition is -0.56% (inactive).

Consider `O=C(Cc1cn2ccsc2n1)Nc1nc2c(s1)CN(Cc1ccccc1)CC2`, for which the inhibition was -6% (inactive).
